Laboratory results reported in PubChem BioAssay AID1903 (Southern Research Specialized Biocontainment Screening …, 2009).
Out of some 310,000 compounds screened, about 1,200 (0.39%) were called active. How the calls were made is not given here. The list is a sample of the results. Measured potencies and affinities stand elsewhere.

molecular target: Large T antigen (Simian virus 40) (UniProt P03070); assay: TAg ATPase/helicase activity blockers – biochemical (AID 1903); details: SV40 large T antigen ATPase/helicase inhibition assay; at 20 µM; active compounds read high
Sequence (P03070 whole entry, looked up): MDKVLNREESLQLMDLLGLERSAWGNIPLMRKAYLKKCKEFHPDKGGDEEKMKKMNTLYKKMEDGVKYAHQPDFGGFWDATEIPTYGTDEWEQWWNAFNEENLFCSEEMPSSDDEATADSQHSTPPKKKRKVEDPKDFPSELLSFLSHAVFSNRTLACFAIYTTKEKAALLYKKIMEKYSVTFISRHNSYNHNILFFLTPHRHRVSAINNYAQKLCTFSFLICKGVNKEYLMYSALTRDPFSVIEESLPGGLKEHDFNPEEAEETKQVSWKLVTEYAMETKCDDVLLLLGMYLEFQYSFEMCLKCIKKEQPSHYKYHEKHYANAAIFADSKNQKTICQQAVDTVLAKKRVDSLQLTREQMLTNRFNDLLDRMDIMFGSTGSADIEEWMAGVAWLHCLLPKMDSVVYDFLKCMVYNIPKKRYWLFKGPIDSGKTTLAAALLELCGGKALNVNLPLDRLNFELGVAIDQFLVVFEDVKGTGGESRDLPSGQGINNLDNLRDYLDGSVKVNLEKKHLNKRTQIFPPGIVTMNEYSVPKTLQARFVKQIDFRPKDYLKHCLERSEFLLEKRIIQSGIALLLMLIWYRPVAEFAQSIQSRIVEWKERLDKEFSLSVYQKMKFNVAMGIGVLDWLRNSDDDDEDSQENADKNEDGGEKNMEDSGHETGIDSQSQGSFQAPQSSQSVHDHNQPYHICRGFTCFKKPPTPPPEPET

inhibition, inactive:
COc1ccc(-n2cnc3cc(C(=O)NCC4CCCO4)ccc32)cc1 (configuration not stated) 3.91%
CN(C)CCCN(C(=O)c1ccco1)c1nc2ccc(F)cc2s1 7.29%
C(=N\N1CCN(c2ccccc2)CC1)/c1ccccc1 8.2%
COC(=O)[C@@H]1C[C@H]2CC[C@H](O)C[C@H]2N1Cc1ccc(Cl)cc1 8.58%
N#Cc1c(/N=C/c2ccc(-c3ccccc3C(=O)O)o2)sc2c1CCCC2 13.3%
CCOC(=O)C1CCN(C(=O)CCNC(=O)c2cc(OC)c(OC)c(OC)c2)CC1 4.64%
CCOC(=O)CSc1nnc(NC(=O)c2ccco2)s1 -8%
Cc1ccc(N(CC(=O)NCC2CCCO2)C(=O)Cn2nnc(-c3cccs3)n2)cc1 (configuration not stated) 24.6%
Cc1ncc(CN2CCC(CO)(Cc3ccccc3)CC2)s1 2.75%
COc1ccc(NC2CCCN(C(=O)c3ccncc3)C2)cc1 (configuration not stated) 51.8%
COc1ccc(NC2CCCN(C(=O)c3ccc(C(C)=O)cc3)C2)cc1 (configuration not stated) 46.3%
O=C(Nc1cccnc1)/C(N=Nc1c(Cl)cccc1Cl)=C(\O)c1ccccc1 0.28%
C/C(=N/NC(=O)c1ccncc1)c1cc2ccc(O)cc2oc1=O 12.9%
C/C(=N\NC(=O)CC#N)c1cc2ccc(O)cc2oc1=O 21.8%
CCc1noc(C)c1C(=O)N1CCN(S(=O)(=O)c2c(C)c(C)cc(C)c2C)CC1 5.1%
O=C(O)c1ccccc1C(=O)c1cccc2ccccc12 8.24%
O=C(O)CCC(=O)c1cccc2ccccc12 6.26%
CS(=O)(=O)N1CCCC(C(=O)N2CCN(c3cccc(Cl)c3)CC2)C1 (configuration not stated) 9.69%
COc1ccccc1NC(=S)N(CCCN1CCOCC1)Cc1ccccn1 12.9%
CSc1nc2ccc(S(=O)(=O)N3CCCCC3)cc2s1 4.61%
Cc1nc2ccc(S(=O)(=O)N3CCCCC3)cc2s1 2.61%
COc1ccc(NC(=O)CC2C(=O)N(c3ccc(F)cc3)C(=S)N2NC(=O)c2ccc(Cl)cc2)cc1 (configuration not stated) 8.76%
CCCOc1ccc(C(=O)Nc2ccc(N(C)C)cc2)cc1 32%
CC(C)Oc1ccc(NC(=O)c2ccncc2)cc1 3.7%
COc1cc(C(=O)Nc2ccc(Nc3ccccc3)cc2)cc(OC)c1OC 12.4%
O=C(Nc1ccccc1)c1cccc(N2C(=O)CCC2=O)c1 5.21%
COc1cc(C(=O)Nc2ccncc2)cc(OC)c1OC 5.76%
O=C(Nc1ccc(F)cc1)c1ccc2nc[nH]c2c1 7.49%
O=C(Nc1ccc(Br)cc1)c1cccc(N2C(=O)CCC2=O)c1 7.57%
CN(C)c1ccc(NC(=O)c2ccc3nsnc3c2)cc1 18.4%
COc1ccc(-c2cc(=O)c3cc(OC)c(OC)cc3[nH]2)cc1 3.81%
Cc1ccc(/C=C(\NC(=O)c2ccccc2)C(=O)NCC2CCCO2)o1 (configuration not stated) 6.08%
O=C(COc1ccc(C(=O)c2ccccc2)cc1)NC1CCCCCC1 -8.94%
NC(N)=Nc1nc2ccc(Cl)cc2c(=O)[nH]1 11.5%
COc1ccc(NC(=O)/C=C/c2ccc(OC(F)F)cc2)cn1 9.9%
COc1ccc(N2CCN(C(=O)CN3C(=O)NC(c4ccc(OC)cc4)(c4ccc(OC)cc4)C3=O)CC2)cc1 6.64%
Cc1cc(=O)n(CC=C(Cl)Cl)c2ccccc12 -7.91%
NC(=S)NN=C1c2ccccc2-c2ccccc21 7.35%
NC(=S)N/N=C/c1ccccc1 13%
CC(=O)Nc1ccc(NC(=O)CS(=O)(=O)c2cn(CC(=O)N3CCCC3)c3ccccc23)cc1 14%
Cc1ccc(-n2nc(C)c(NC(=O)CCl)c2C)cc1 9.64%
CC(C)CCNC(=O)c1cccc(S(=O)(=O)N2CCc3ccccc32)c1 11.5%
COC(=O)c1c(NC(=O)COC(=O)c2ccccn2)sc(C)c1C 11.7%
COc1cc(-c2nnc(SCc3ccccc3Cl)o2)cc(OC)c1OC 4.19%
COc1cc(-c2nnc(SCc3cc(=O)oc4cc(C)ccc34)o2)cc(OC)c1OC 0.12%
COc1ccccc1-c1nc2c(c(SCC(=O)N3CCCCC3)n1)Cc1c(CO)cnc(C)c1O2 4.68%
Cc1sc2ncn(CC(=O)NCc3ccccn3)c(=O)c2c1S(=O)(=O)N1CCOCC1 -0.92%
Nn1c(SCC(=O)N2CCCCCC2)nnc1-c1ccncc1 2.98%
Cc1ccc(S(=O)(=O)N2[C@@H](c3ccccc3)C(C(=O)O)=CC[C@H]2c2ccc(Cl)cc2)cc1 17.2%
Cc1ccc([C@@H]2CC=C(C(=O)O)[C@H](c3ccc(Cl)cc3)N2S(=O)(=O)c2ccc(C)cc2)cc1 21.6%
Cc1ccc(C(=O)COC(=O)CNC(=O)CNC(=O)c2ccc(C)cc2)cc1 10.1%
COc1cc(NC(=O)c2cc([N+](=O)[O-])ccc2NC(=O)CN2CCN(c3ccccn3)CC2)cc(OC)c1 2.42%
Cc1ccc(NC(=O)NCCN2CCCCC2)cc1 12.7%
Cc1cc(C)c(S(=O)(=O)NCCn2c(C)cc3ccccc32)c(C)c1 3.6%
NS(=O)(=O)c1ccc(-c2ccc(/C=C3\C(=O)Nc4ccccc43)o2)cc1 3.06%
NS(=O)(=O)c1ccc(-c2ccc(/C=C3\NC(=S)NC3=O)o2)cc1 34.2%
COc1ccccc1/C=C/C(=O)N1CCCC1 16.6%
Cn1cc([N+](=O)[O-])c(C(=O)NC2CCCCCCC2)n1 11.7%
CCOc1cc(N2CCOCC2)c(OCC)cc1NC(=O)C(C)C 5.9%
CCOc1cc(N2CCOCC2)c(OCC)cc1NS(=O)(=O)c1cc(NC(C)=O)ccc1OC 9.72%
O=S(=O)(Nc1ccc(N2CCOCC2)cc1)c1ccc(Cl)s1 36.6%
CCOc1cc(N2CCOCC2)c(OCC)cc1NC(C)C(=O)N1CCN(CC)CC1 (configuration not stated) 4.25%
